Compounds without any hit were thinned out: in the full panel of roughly 83,000, 20% have a hit.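 Plates (96-well) were seeded with cells, treated with compound at one concentration, and incubated for 48 hours before percent growth was determined.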 Activity calls are given as the source filed them. How the source made its calls: active means growth percent below 10; inactive means the rest.
What was measured:
Assay in all cases: NCI-60 one-dose screen, 48 h (100 = growth as untreated, 0 = no growth, -100 = all killed)
Details in all cases: 10 µM unless noted
HCT-15 colon = system: HCT-15 colon
HT29 colon = system: HT29 colon
SNB-75 CNS = system: SNB-75 CNS
SNB-19 CNS = system: SNB-19 CNS
U251 CNS = system: U251 CNS
PC-3 prostate = system: PC-3 prostate
SK-MEL-5 melanoma = system: SK-MEL-5 melanoma
UACC-62 melanoma = system: UACC-62 melanoma
LOX IMVI melanoma = system: LOX IMVI melanoma
SK-MEL-28 melanoma = system: SK-MEL-28 melanoma

Measured: growth

CCCCOc1c(N)cccc1C(=O)OCCN(CC)CC
inactive: HCT-15 colon 109% | HT29 colon 85.8% | SNB-75 CNS 102% | SNB-19 CNS 99.9% | U251 CNS 96.5% | PC-3 prostate 86.8% | SK-MEL-5 melanoma 105% | UACC-62 melanoma 95.2% | LOX IMVI melanoma 102% | SK-MEL-28 melanoma 112%

COc1ccccc1P(c1ccccc1OC)c1ccccc1OC
inactive: HCT-15 colon 104% | HT29 colon 92.2% | SNB-75 CNS 98% | SNB-19 CNS 75.7% | U251 CNS 95.7% | PC-3 prostate 80% | SK-MEL-5 melanoma 88.6% | UACC-62 melanoma 90% | LOX IMVI melanoma 85.4% | SK-MEL-28 melanoma 117%

COc1ccc(-c2nnc(SCC(=O)N3CCN(c4cc5c(cc4F)c(=O)c(C(=O)O)cn5C4CC4)CC3)o2)cc1OC
inactive: HCT-15 colon 93.6% | HT29 colon 94.6% | SNB-75 CNS 98.4% | SNB-19 CNS 97.4% | U251 CNS 98.4% | PC-3 prostate 59.2% | SK-MEL-5 melanoma 99.7% | UACC-62 melanoma 97.7% | LOX IMVI melanoma 81.6% | SK-MEL-28 melanoma 95.2%

Cc1cc(O[C@@H]2O[C@@H](C)[C@H](O)[C@@H](O)[C@H]2O)c2c3c(c(O[C@@H]4O[C@@H](C)[C@H](O)[C@@H](O)[C@H]4O)cc2c1)C(=O)c1c(O)cccc1C3=O
inactive: HCT-15 colon 87.9% | HT29 colon 72.4% | SNB-75 CNS 52.2% | SNB-19 CNS 94.3% | U251 CNS 82% | PC-3 prostate 56.7% | SK-MEL-5 melanoma 67.8% | UACC-62 melanoma 65.6% | LOX IMVI melanoma 74% | SK-MEL-28 melanoma 90.8%

CN(C)CC/C=C1\c2ccccc2Sc2ccc(Cl)cc21
inactive: HCT-15 colon 78.9% | HT29 colon 30.6% | SNB-75 CNS 52.4% | SNB-19 CNS 85.2% | U251 CNS 49.5% | PC-3 prostate 65% | SK-MEL-5 melanoma 34.1% | UACC-62 melanoma 47.1% | LOX IMVI melanoma 53.6% | SK-MEL-28 melanoma 55.9%

Cc1ccc(-c2nc3c(N=Nc4ccc(S(N)(=O)=O)cc4)c(N)nn3c(N)c2C#N)cc1
inactive: HCT-15 colon 82.5% | HT29 colon 35.8% | SNB-75 CNS 49% | SNB-19 CNS 58% | U251 CNS 31.8% | PC-3 prostate 32.4% | UACC-62 melanoma 52.9% | LOX IMVI melanoma 22.5% | SK-MEL-28 melanoma 52.8%
active: SK-MEL-5 melanoma -52.2%

CC[C@H]1[C@@H]2C=C[C@@H]3[C@H]4C/C=C\C(=O)NCCC[C@@H]5NC(=O)/C(=C(O)/C=C/[C@@H]4C[C@@H]3[C@H]2C[C@H]1C)C5=O
active: HCT-15 colon -29.4% | SNB-75 CNS -85.6% | SNB-19 CNS -40.6% | PC-3 prostate -35.3% | SK-MEL-5 melanoma -70.4% | LOX IMVI melanoma -84.8%
inactive: HT29 colon 14.4% | U251 CNS 46.5% | UACC-62 melanoma 72.6% | SK-MEL-28 melanoma 60.9%

CCN(CC)CCC(C(=O)O)(c1ccccc1)c1ccccc1
inactive: HCT-15 colon 103% | HT29 colon 94.9% | SNB-75 CNS 86.8% | SNB-19 CNS 104% | U251 CNS 109% | PC-3 prostate 103% | SK-MEL-5 melanoma 104% | UACC-62 melanoma 97.9% | LOX IMVI melanoma 95.7% | SK-MEL-28 melanoma 109%

S=c1ssnc1-c1ccccn1
inactive: HCT-15 colon 14.1% | HT29 colon 33.6% | SNB-75 CNS 36.6% | SNB-19 CNS 47.8% | U251 CNS 28.9% | PC-3 prostate 32.9% | SK-MEL-5 melanoma 16.7% | UACC-62 melanoma 34.5% | SK-MEL-28 melanoma 52.2%
active: LOX IMVI melanoma 6.73%

O=C(C[n+]1ccccc1Cl)c1ccc2c(c1)CCCC2
inactive: HCT-15 colon 102% | HT29 colon 79.7% | SNB-75 CNS 88.4% | SNB-19 CNS 108% | U251 CNS 97.7% | PC-3 prostate 87.3% | SK-MEL-5 melanoma 98.4% | UACC-62 melanoma 106% | LOX IMVI melanoma 101% | SK-MEL-28 melanoma 105%

COc1cc(-c2nc(SCC(=O)Nc3ccc(C(C)=O)cc3)[nH]c(=O)c2C#N)cc(OC)c1OC
active: HT29 colon 6.82%
inactive: HCT-15 colon 40.2% | SNB-75 CNS 38.3% | SNB-19 CNS 58.2% | U251 CNS 16% | PC-3 prostate 18% | SK-MEL-5 melanoma 15.2% | UACC-62 melanoma 36% | LOX IMVI melanoma 18.5% | SK-MEL-28 melanoma 57.8%

OC(COc1ccccc1Cl)CN1CCN(c2ccc(Cl)cc2)CC1 (stereo not given)
inactive: HCT-15 colon 90.5% | HT29 colon 113% | SNB-75 CNS 83.3% | SNB-19 CNS 111% | U251 CNS 99.5% | PC-3 prostate 85.1% | SK-MEL-5 melanoma 104% | UACC-62 melanoma 95.9% | LOX IMVI melanoma 104% | SK-MEL-28 melanoma 103%

CC1=C[S+](c2ccccc2)c2cccc3cc4ccccc4c1c23 (stereo not given)
active: HCT-15 colon 7.56% | HT29 colon 0.469% | SNB-75 CNS -91.1% | SNB-19 CNS -93.6% | U251 CNS -81% | PC-3 prostate 1.38% | SK-MEL-5 melanoma -86.7% | UACC-62 melanoma -85.2% | LOX IMVI melanoma 8.36%
inactive: SK-MEL-28 melanoma 11.5%

S=c1n(CNc2ccc(Cl)nn2)nc(-c2cc(Cl)cc(Cl)c2Cl)n1/N=C/c1ccc(Cl)cc1
inactive: HCT-15 colon 117% | HT29 colon 118% | SNB-75 CNS 98.5% | SNB-19 CNS 102% | U251 CNS 86.9% | PC-3 prostate 82.6% | SK-MEL-5 melanoma 90.9% | UACC-62 melanoma 90.4% | LOX IMVI melanoma 94.5% | SK-MEL-28 melanoma 105%

c1ccc(OCC[P+](c2ccccc2)(c2ccccc2)c2ccccc2)cc1
inactive: HCT-15 colon 78% | HT29 colon 13% | SNB-75 CNS 16.5% | SNB-19 CNS 21.5% | U251 CNS 14.8% | PC-3 prostate 11.8% | SK-MEL-28 melanoma 26.1%
active: SK-MEL-5 melanoma -40.1% | UACC-62 melanoma 8.25% | LOX IMVI melanoma 2.69%

O=C(Nc1ccc(-n2cc(-c3ccncc3)c(-c3ccc(O)c(Cl)c3)n2)cc1)c1ccc(Cl)c(Cl)c1
active: HT29 colon -10.4% | SK-MEL-5 melanoma -20.3% | LOX IMVI melanoma -29.1%
inactive: HCT-15 colon 18.2% | SNB-75 CNS 70% | SNB-19 CNS 59.6% | U251 CNS 26.8% | PC-3 prostate 20.2% | UACC-62 melanoma 59.1% | SK-MEL-28 melanoma 59.7%

Nc1nc(Cl)cc(NCCCCNc2cc(Cl)nc(N)n2)n1
inactive: HCT-15 colon 114% | HT29 colon 109% | SNB-75 CNS 108% | SNB-19 CNS 101% | U251 CNS 99.6% | PC-3 prostate 95.8% | SK-MEL-5 melanoma 111% | UACC-62 melanoma 101% | LOX IMVI melanoma 96.9% | SK-MEL-28 melanoma 118%

CC(C)NCC(O)COc1ccc(CC(N)=O)cc1 (stereo not given)
inactive: HCT-15 colon 99.3% | HT29 colon 103% | SNB-75 CNS 99% | SNB-19 CNS 106% | U251 CNS 101% | PC-3 prostate 92.5% | SK-MEL-5 melanoma 94.9% | UACC-62 melanoma 107% | LOX IMVI melanoma 98.1% | SK-MEL-28 melanoma 103%

O=C(Nc1ccc(-n2cc(-c3ccncc3)c(-c3ccc(O)c(Cl)c3)n2)cc1)Nc1cccc(Cl)c1Cl
active: HT29 colon 1.45%
inactive: HCT-15 colon 43.1% | SNB-75 CNS 72.5% | SNB-19 CNS 71.9% | U251 CNS 39.7% | PC-3 prostate 29% | SK-MEL-5 melanoma 31.2% | UACC-62 melanoma 89.5% | LOX IMVI melanoma 52.8% | SK-MEL-28 melanoma 60.3%

Cc1c(NC(=O)c2sc3nc4c(cc3c2N)CN(Cc2ccccc2)CC4)cccc1C(F)(F)F
inactive: HCT-15 colon 29.3% | HT29 colon 12.2% | SNB-75 CNS 45.8% | SNB-19 CNS 50.5% | U251 CNS 38.2% | PC-3 prostate 56% | SK-MEL-5 melanoma 41.9% | UACC-62 melanoma 37.2% | LOX IMVI melanoma 42.3% | SK-MEL-28 melanoma 74%

CSc1ccc(C(=O)C[n+]2cccc(C)c2)cc1
inactive: HCT-15 colon 103% | HT29 colon 99.8% | SNB-75 CNS 90.7% | SNB-19 CNS 97.8% | U251 CNS 101% | PC-3 prostate 96% | SK-MEL-5 melanoma 100% | UACC-62 melanoma 95.1% | LOX IMVI melanoma 103% | SK-MEL-28 melanoma 105%

Nc1nc2ccc(CNc3ccc(C(=O)NC(CC(=O)O)C(=O)O)cc3)cc2c(=O)[nH]1 (stereo not given)
inactive: HCT-15 colon 39.8% | HT29 colon 18.6% | SNB-75 CNS 70.4% | SNB-19 CNS 62.6% | U251 CNS 49.5% | PC-3 prostate 33.1% | SK-MEL-5 melanoma 30% | UACC-62 melanoma 31.6% | LOX IMVI melanoma 19.5% | SK-MEL-28 melanoma 106%

C#C[C@@]1(O)[C@@H](CO)O[C@@H](n2cc(Br)c3c(Cl)ccnc32)[C@@H]1O
active: HCT-15 colon 8.13% | PC-3 prostate -25.7% | LOX IMVI melanoma -34%
inactive: HT29 colon 12.2% | SNB-75 CNS 35.9% | SNB-19 CNS 37.1% | U251 CNS 70.9% | SK-MEL-5 melanoma 73.7% | UACC-62 melanoma 68% | SK-MEL-28 melanoma 98.9%

COc1cc(/C=C/C(=O)N2CCC=CC2=O)cc(OC)c1OC
inactive: HT29 colon 23.2% | SNB-75 CNS 75.7% | SNB-19 CNS 72.9% | U251 CNS 68.3% | PC-3 prostate 79.7% | SK-MEL-5 melanoma 73.8% | UACC-62 melanoma 40.8% | LOX IMVI melanoma 10.2% | SK-MEL-28 melanoma 56%
active: HCT-15 colon 1.7%

O=C(Nc1ccc(-n2ccc3c(NC(=O)c4ccccc4)ncnc32)cc1)c1cccc(C(F)(F)F)c1
inactive: HCT-15 colon 19.7% | HT29 colon 22% | SNB-75 CNS 63.9% | SNB-19 CNS 57.4% | U251 CNS 27.3% | PC-3 prostate 43.7% | SK-MEL-5 melanoma 33.1% | UACC-62 melanoma 25.4% | SK-MEL-28 melanoma 71.2%
active: LOX IMVI melanoma 3.47%

COc1ccc(-c2c(NC(=O)Nc3ccc(Cl)c(C(F)(F)F)c3)cnn2-c2ccc(S(N)(=O)=O)cc2)cc1
active: PC-3 prostate 9.52%
inactive: HCT-15 colon 68.3% | HT29 colon 24.8% | SNB-75 CNS 65.7% | SNB-19 CNS 21.5% | U251 CNS 15.6% | SK-MEL-5 melanoma 27% | UACC-62 melanoma 41.2% | LOX IMVI melanoma 37.6% | SK-MEL-28 melanoma 42.2%

CCN(CC)CCNc1ccc([N+](=O)[O-])c2sc3cc(Cl)ccc3c(=O)c12
inactive: HCT-15 colon 48.5% | HT29 colon 34.7% | SNB-19 CNS 42.2% | U251 CNS 40.4% | PC-3 prostate 48.5% | SK-MEL-5 melanoma 61.7% | UACC-62 melanoma 30.9% | LOX IMVI melanoma 19.1%
active: SNB-75 CNS 1.48% | SK-MEL-28 melanoma -47.5%
